Assay results as given in ChEMBL document CHEMBL5724796, “Tm Shift (DSF) assay results for EUbOPEN Chemogenomics Library” (2024).

molecular target: T1, Transcription intermediary factor 1-alpha (Homo sapiens) (UniProt O15164); conditions: Compound concentration 20.0 uM
T1 sequence (whole entry): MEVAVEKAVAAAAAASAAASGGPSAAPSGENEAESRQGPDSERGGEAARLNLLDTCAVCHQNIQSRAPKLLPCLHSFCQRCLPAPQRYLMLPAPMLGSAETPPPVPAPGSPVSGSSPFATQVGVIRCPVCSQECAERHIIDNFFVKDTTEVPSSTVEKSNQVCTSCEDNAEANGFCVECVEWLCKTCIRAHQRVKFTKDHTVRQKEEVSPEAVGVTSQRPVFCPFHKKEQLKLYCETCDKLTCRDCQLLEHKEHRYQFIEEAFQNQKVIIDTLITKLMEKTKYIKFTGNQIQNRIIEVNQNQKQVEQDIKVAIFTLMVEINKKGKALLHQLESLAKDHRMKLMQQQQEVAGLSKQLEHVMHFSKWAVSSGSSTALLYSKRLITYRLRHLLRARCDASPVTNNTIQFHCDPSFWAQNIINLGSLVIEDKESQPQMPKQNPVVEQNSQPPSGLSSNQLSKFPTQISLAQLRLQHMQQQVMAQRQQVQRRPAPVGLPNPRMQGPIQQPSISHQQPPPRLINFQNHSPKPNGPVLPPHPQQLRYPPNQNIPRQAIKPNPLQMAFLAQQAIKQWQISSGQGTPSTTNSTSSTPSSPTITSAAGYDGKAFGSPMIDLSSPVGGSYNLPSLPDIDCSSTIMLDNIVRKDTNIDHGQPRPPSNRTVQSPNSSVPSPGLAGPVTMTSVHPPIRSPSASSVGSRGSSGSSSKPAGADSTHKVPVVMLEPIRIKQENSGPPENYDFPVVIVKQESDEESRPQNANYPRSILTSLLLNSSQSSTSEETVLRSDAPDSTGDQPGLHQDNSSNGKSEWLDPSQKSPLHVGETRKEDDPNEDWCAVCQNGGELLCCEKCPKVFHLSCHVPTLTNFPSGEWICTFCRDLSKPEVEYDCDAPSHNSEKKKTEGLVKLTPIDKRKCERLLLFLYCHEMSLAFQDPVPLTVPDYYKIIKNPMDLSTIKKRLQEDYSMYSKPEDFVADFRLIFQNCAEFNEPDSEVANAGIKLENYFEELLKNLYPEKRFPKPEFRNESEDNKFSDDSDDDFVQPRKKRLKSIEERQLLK

SMILES	ΔTm [°C]
C[C@@H]1OC(=O)NN=C1c1ccc(-c2ccc(F)cc2)c(C(F)(F)F)c1	-0.48
N#C[C@@H]1CCCN1C(=O)CNC(=O)c1ccnc2ccc(OCCCN3CCN(C(=O)CN4CCN(CC(=O)O)CCN(CC(=O)O)CCN(CC(=O)O)CC4)CC3)cc12	0.33
O=C1C(=O)N(Cc2ccccc2)c2ccc(S(=O)(=O)N3CCC[C@H]3COc3ccc(C(F)(F)F)cc3)cc21	-1.21
CCCCN(Cc1ccc(C(=O)NO)cc1)C(=O)Nc1ccccc1	-1.23
